Compounds with a hit are over-represented: about 9.9% of the library has one in this group of screens.
IL1B secr inh – inflammasome signaling inhibition, IL-1 beta readout; activity change, % at 57.5 µM; THP-1 LPS/ATP IL-1B secretion, AlphaLISA, 16 h; active compounds read low; 4.7% of 360,000 active; AID 743279; in the data active = activity change below about -50%; inconclusive = mostly about -30% to -49%; also: % is scaled to controls: 0 for no effect and ±100 for the full control effect
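Secreted IL-1B measured by AlphaLISA bead assay after 16 h compound exposure of THP-1 cells; compounds (final up to 57.5 uM) added 1 h before LPS (250 ng/mL) and ATP (1.25 mM) stimulation; lower signal means less secretion.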
SW480 rereplic – induces DNA re-replication in SW480 colon adenocarcinoma cells; SW480 DNA re-replication, Hoechst DNA content imaging, 48 h; Potency, µM (top dose mostly 46.1 µM), for inactives: top-dose re-replication activation, usual class: activators; 1.8% of 340,000 active; also: potency is read from the fitted curve at half-maximal effect; % of control where 0% means no effect; nearly all actives have a fitted effect of over 55% in size
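Compounds, transferred as 23 nL by pin tool, were incubated with cells for 48 hr; DNA content per nucleus was then quantified by Hoechst staining and fluorescence plate imaging.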
KB-V1 MDR tox – KB-V1 MDR subline cytotoxicity | KB-V1 MDR cells viability, CellTiter-Glo, 72 h | Potency, µM (titrated, usually from 46.1 µM), usual class: cytotoxic | 3.4% of 400,000 active | AID 1347076; also: potency is read from the fitted curve at half-maximal effect; % is scaled to controls: 0 for no effect and ±100 for the full control effect; nearly all actives have a fitted effect of over 60% in size
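Luminescent ATP read-out (CellTiter-Glo, 10 min) measures survival of drug-selected KB-V1 MDR cells after 72 h, 37 degrees C compound exposure. Medium: phenol-red-free DMEM, 10% FBS. Values from fitted concentration-response curves.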
KB-3-1 tox – KB-3-1 parental cell cytotoxicity; KB-3-1 viability, CellTiter-Glo ATP luminescence, 72 h; 1.4% of 400,000 active; Potency, µM (series often up to 46.1 µM), most hits filed as cytotoxic; also: potency is read from the fitted curve at half-maximal effect; % is scaled to controls: 0 for no effect and ±100 for the full control effect; nearly all actives have a fitted effect of over 60% in size
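Cells are dispensed, compounds pinned in, plates held at 37 °C for 72 h, then CellTiter-Glo is added and luminescence read after 10 minutes. Cell line: parental KB-3-1 in phenol-red-free DMEM, 10% FBS.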
MCF10A rereplic – DNA re-replication induction in MCF 10a cells; Potency, µM (series often up to 46.1 µM), for inactives: at the top dose activity, positive = re-replication, actives largely listed as activators; 2.9% of 350,000 active; MCF 10A DNA re-replication, Hoechst nuclear intensity, 48 h; also: potency is read from the fitted curve at half-maximal effect; % of control where 0% means no effect; nearly all actives have a fitted effect of over 50% in size
An asterisk follows results filed as active; i = inactive; ? = inconclusive; nt = no result shown. Unless noted, calls follow the shape of the dose curve; as a rule, active = well fitted curve in the direction sought with a large enough effect; inconclusive = small, poorly fitted or top-dose-only effect, or another doubt; inactive = no such curve, though single readings can be large; an effect the other way counts as inactive or inconclusive.

SMILES	IL1B secr inh	SW480 rereplic	KB-V1 MDR tox	KB-3-1 tox	MCF10A rereplic
COc1cccc(C(=O)Nc2ccc3nc(SCCOc4ccccc4)sc3c2)c1	nt	nt	i	i	nt
Cc1ccc(C)c(OCC(=O)N2CCc3ccccc3C2)c1	-27	-4%	i	i	12%
Cc1ccccc1Oc1ncnc(N)c1[N+](=O)[O-]	-1	-2%	i	i	2%
C=CCCC1(C)C(=O)N(c2ccccc2)c2ccccc21 (stereo not given)	16	18µM*	?	?	?
CC12CCC(=O)C=C1CCC1C2C(O)CC2(C)C1CCC2(O)C(=O)COC(=O)COCC(=O)O (stereo not given)	-50*	3%	i	i	9%
CSc1ccc(CN(C)C(=O)c2ccc(S(=O)(=O)Nc3c(C)n(C)n(-c4ccccc4)c3=O)cc2)cc1	-5	-5%	i	i	4%
O=[N+]([O-])c1ccc(SNc2ccccc2)c([N+](=O)[O-])c1	-8	-2%	23µM*	i	27%
COc1ccc(C(=O)c2sc3nc(-c4ccc(OC)cc4)ccc3c2N)cc1	20	?	?	i	?
CCc1ccc([C@@H]2CC(=O)[C@@H]3CN(S(=O)(=O)c4ccccc4C)[C@H](c4ccc(Cl)cc4)C[C@@H]3N2S(=O)(=O)c2ccc(C)cc2)cc1	22	nt	i	i	nt
CCCCCCCCN1C(=O)[C@H](CC(=O)NCc2cccc(C(F)(F)F)c2)C[C@@]2(C(=O)OCC)CCCC=C12	-53*	nt	?	?	nt
COc1cccc(Nc2nc(C(N)C3CCCCC3)cs2)n1 (stereo not given)	0	nt	i	i	nt
Cc1cc(NS(=O)(=O)c2ccc(NC(=O)c3ccc([N+](=O)[O-])cc3)cc2)nc(C)n1	51	nt	i	?	nt
COc1cccc(CNc2ccc([N+](=O)[O-])cc2C)c1	-1	?	15µM*	i	1%
CCOC(=O)COc1ccc(/C=C/[N+](=O)[O-])c(OCC(=O)OCC)c1	-97*	?	i	?	?
Nc1c(C(=O)N2CCCCC2)sc(=S)n1-c1ccccc1	-22	-1%	18µM*	i	?
O=C1c2ccccc2C(=O)c2c(NCCCN(CCO)CCO)cccc21	-103*	-1%	?	?	?
O=C(c1ccccc1)c1cccc(NC(=O)c2ccc(Br)o2)c1	-64*	14%	?	i	?
Cc1nn(C)c(C)c1/C=C/C(=O)c1ccc(Cl)cc1Cl	-68*	1%	?	?	-41%
O=C(NCC12CC3CC(CC(C3)C1)C2)c1cc2nc(-c3ccc(F)cc3)cc(C(F)(F)F)n2n1	nt	nt	i	i	nt
COc1ccccc1-c1nnc(NC(=O)c2ccc3c(c2)OCO3)s1	0	5.8µM*	6.5µM*	5.8µM*	?
COc1cccc(/C=N/NC(=O)Cn2cnc3c2c(=O)n(C)c(=O)n3C)c1	17	-6%	?	i	-7%
O=c1c2c3c(sc2nc(NCCO)n1CCc1ccccc1)CCCCC3	-12	?	?	?	4.6µM*
CSc1cccc(NC(=S)N2CCCN(Cc3cccc(Cl)c3)C2)c1	-82*	?	?	i	?
COc1ccc(CCC(=O)Nc2ccc(S(=O)(=O)Nc3nccc(C)n3)cc2)cc1	9	-87%	i	i	-4%
N#Cc1cc2cc3c(cc2nc1NCCNC(=S)NCCCN1CCOCC1)OCO3	-19	?	i	i	21µM*
SMILES	IL1B secr inh	SW480 rereplic	KB-V1 MDR tox	KB-3-1 tox	MCF10A rereplic
COc1ccc(CNC(=O)COc2cc3c(c4oc(=O)cc(C)c24)CCC(C)(C)O3)cc1	?	-1%	i	i	?
COc1ccc(CN2C(=O)CCC2(C)C(=O)NC2CCCCC2)c(OC)c1 (stereo not given)	-11	-5%	21µM*	i	-4%
CCOC(=O)N1CCC(N2Cc3cccc(C(=O)Nc4ccc(CC)cc4)c3C2=O)CC1	-70*	13%	?	?	9%
O=c1cc(N2CCCCC2)c(-c2ccccc2)nn1Cc1ccc(Cl)cc1	-27	?	?	?	16µM*
O=C(NC(=S)N1CCN(c2ccc(C(F)(F)F)cc2[N+](=O)[O-])CC1)c1cccs1	-1	12%	15µM*	i	?
COc1cccc(-c2noc(-c3ccc(Cl)nc3)n2)c1	-75*	?	i	i	7%
COc1ccc(C(=O)CSc2nn3c(=O)c(C(C)(C)C)nnc3s2)cc1	-58*	7%	?	i	?
CCOC(=O)c1cccc(Nc2ncnc3ccccc23)c1	-10	-3%	12µM*	i	-1%
Cc1cc(O)c(C(C)C)cc1N=Cc1ccc([N+](=O)[O-])cc1	0	18µM*	nt	nt	18µM*
CC1(C2(O)CCCCC2)NCCc2ccccc21 (stereo not given)	-16	?	?	i	-2%
Cn1c(=O)n(C)c2cc([N+](=O)[O-])c(N3CCN(C(=O)c4ccccc4Cl)CC3)cc21	?	-18%	16µM*	23µM*	-8%
Cc1ccc(NC(=S)NNC(=O)C2CC2c2ccc(C)cc2)cc1 (stereo not given)	-2	39%	i	i	8%
CCC(C)(C)NC(=O)C(c1ccccn1)N(C(=O)c1csnn1)c1ccc(C)cc1 (stereo not given)	17	1%	i	i	0%
O=C(Cn1sc2ccccc2c1=O)NC12CC3CC(CC(C3)C1)C2	-99*	?	?	i	?
O=C(O)c1[nH]c2ccccc2c1C=NCc1ccccc1Cl	2	-2%	i	i	?
CCCOc1ccccc1C1C(C(=O)OC)=CN(C(C)C)C=C1C(=O)OC	-1	?	i	?	?
COc1cccc(C(=O)Oc2cc3c4c(c2)C(C)=CC(C)(C)N4C(=O)C3=O)c1	29	4.1µM*	i	i	?
Cc1ccc(S(=O)(=O)Nc2ccc3c(c2)nc(CCN2CCOCC2)n3C)cc1	?	2%	i	?	0%
COC(=O)[C@@]12C[C@@H](CC(=O)NCc3ccccc3)C(=O)N(Cc3cccc4ccccc34)C1=CCC(C)(C)C2	-83*	nt	?	i	nt
COC(=O)[C@@]12C[C@@H](CC(=O)NCc3cccc4ccccc34)C(=O)N(Cc3cccc4ccccc34)C1=CCC(C)(C)C2	-11	nt	?	i	nt
O=[N+]([O-])c1ccccc1SNc1ccccc1	?	nt	i	i	nt
COc1ccc(S(=O)(=O)N2CCN(C(=O)CC3CC4CCC3C4)CC2)cc1 (stereo not given)	?	?	i	i	4%
CC(C)CC(N)c1csc(Nc2ccc(C(=O)c3ccccc3)cc2)n1 (stereo not given)	-59*	nt	?	i	nt
